Source: the supplement of paper PMC8975748
Where a name gives a salt, the structure may show the parent alone.

test system: Saccharomyces cerevisiae BY4741 SeMeCo community; experiment: z-score of subpopulation abundance vs DMSO median, subpopulation auxotrophic for M; higher = larger share of this subpopulation than in DMSO controls; conditions: 10 µM; 24 h; SM minimal medium; subpopulation (auxotrophy): M
Method: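 Fluorescent four-plasmid SeMeCo (self-establishing metabolically cooperating S. cerevisiae BY4741 community; plasmids pH-mRuby2, pL-mWasabi, pU-eCFP, pM-TagRFP657) was grown 24 h in minimal SM medium with each Selleck FDA-approved drug at 10 µM in 384-well plates. Cells were fixed and imaged by high-content confocal microscopy. For each auxotrophic subpopulation (and the prototroph), a z-score gives the deviation from the DMSO vehicle-control population median.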

SMILES | z-score of subpopulation abundance
N[C@@H]1C[C@H]1c1ccccc1 [Tranylcypromine (2-PCPA) HCl] | -0.13
CN(C)C(=O)Oc1cccc([N+](C)(C)C)c1 [Neostigmine Bromide] | 0.29
C[C@@H]1O[C@@H](O[C@H]2C[C@@H](O)[C@]3(CO)[C@H]4[C@H](O)C[C@]5(C)[C@@H](C6=CC(=O)OC6)CC[C@]5(O)[C@@H]4CC[C@]3(O)C2)[C@H](O)[C@H](O)[C@H]1O [Ouabain] | -0.73
CCOC(=O)Nc1ccc(NCc2ccc(F)cc2)cc1N [Retigabine 2HCl] | 0.27
CCN(CC)CCOC(=O)C(O)(c1ccccc1)c1ccccc1 [Benactyzine hydrochloride] | -1.19
CCN(C)C(=O)Oc1cccc([C@H](C)N(C)C)c1 [Rivastigmine Tartrate] | -0.28
C=CC[C@]1(O)CC[C@H]2[C@@H]3CCC4=CC(=O)CCC4=C3C=C[C@@]21C [Altrenogest] | 0.62
Nc1nc(N)nc(NC2CC2)n1 [Cyromazine] | 0.95
COc1ccc(C=O)cc1 [p-Anisaldehyde] | -1.36
Oc1cccc2cccnc12 [8-Hydroxyquinoline] | 1.04
CN[C@@H]1[C@@H](O)[C@@H](O[C@@H]2[C@@H](O)[C@H](O[C@H]3O[C@H]([C@@H](C)O)[C@@H](O)[C@H](O)[C@H]3N)[C@@H](N)C[C@H]2N)OC[C@]1(C)O [Geneticin (G418 Sulfate)] | -0.27
C#C[C@]1(O)C=C[C@H]2[C@@H]3CCC4=CC(=O)CC[C@@H]4[C@H]3CC[C@@]21CC [Gestodene] | 0.43
CC[C@H]1[C@@H]2C[C@H]3[C@@H]4N(C)c5ccccc5[C@]45C[C@@H]([C@@H]2[C@H]5O)N3[C@@H]1O [Ajmaline] | 0.82
CC(=O)OCC1=C(C(=O)O)N2C(=O)C(N)C2SC1 (centres undefined) [7-Aminocephalosporanic acid] | -0.97
CN1C(=O)COc2c(C(=O)NC3CN4CCC3CC4)cc(Cl)cc21 (centres undefined) [Azasetron HCl] | 1.59
C[C@@H]1CC[C@H]2[C@@H](C)C(=O)O[C@@H]3O[C@@]4(C)CC[C@@H]1[C@]32OO4 [Artemisinin] | -4.51
Nc1ccncc1 [4-Aminopyridine] | 0.04

SMILES | z-score of subpopulation abundance
CN1[C@@H]2C[C@@H](OC(=O)[C@H](CO)c3ccccc3)C[C@H]1[C@@H]1O[C@@H]12 [Scopolamine HBr trihydrate] | -0.97
COC(=O)C1=CCCN(C)C1 [Arecoline HBr] | 0.3
O=C(O[C@H]1C[C@H]2CC[C@@H](C1)[N+]21CCCC1)C(O)(c1ccccc1)c1ccccc1 [Trospium chloride] | 0.12
NCCc1c[nH]c2ccc(O)cc12 [Serotonin HCl] | 0.15
Oc1cc(Cl)ccc1Oc1ccc(Cl)cc1Cl [Triclosan] | -4.35
CNC1CC(N)C(O)C(OC2OC(CO)C(O)C3OC4(OC(C(N)CO)C(O)C(O)C4O)OC23)C1O (centres undefined) [Hygromycin B] | -0.9
C=C[C@H]1CN2CC[C@H]1C[C@H]2[C@H](O)c1ccnc2ccccc12 [Cinchonidine] | 0.23
CCOC(=O)Nc1ccc(NCc2ccc(F)cc2)cc1N [Retigabine] | 0.51
COc1cc2c(cc1OC)C1CC(=O)C(CC(C)C)CN1CC2 (centres undefined) [Tetrabenazine (Xenazine)] | 0.98
COc1ccc(C(CN(C)C)C2(O)CCCCC2)cc1 (centres undefined) [Venlafaxine] | -0.73
C[C@H]1O[C@H](O[C@H]2[C@H](O)[C@@H](O)[C@@H](O)[C@H](O)[C@@H]2O)[C@@H](N)C[C@@H]1NC(=N)C(=O)O [Kasugamycin hydrochloride] | -0.97
CN(C)[C@@H]1C(=O)C(C(N)=O)=C(O)[C@@]2(O)C(=O)C3=C(O)c4c(O)cccc4[C@@](C)(O)[C@H]3C[C@@H]12 [Tetracycline HCl] | -0.05
CN[C@@H]1[C@@H](O)[C@@H](O[C@@H]2[C@@H](O)[C@H](O[C@H]3O[C@H](CN)CC[C@H]3N)[C@@H](N)C[C@H]2N)OC[C@]1(C)O.CN[C@@H]1[C@@H](O)[C@@H](O[C@@H]2[C@@H](O)[C@H](O[C@H]3O[C@H]([C@@H](C)N)CC[C@H]3N)[C@@H](N)C[C@H]2N)OC[C@]1(C)O.CN[C@@H]1[C@@H](O)[C@@H](O[C@@H]2[C@@H](O)[C@H](O[C@H]3O[C@H]([C@@H](C)NC)CC[C@H]3N)[C@@H](N)C[C@H]2N)OC[C@]1(C)O [Gentamicin Sulfate] | -0.59
CC[C@@H](C(N)=O)N1CCCC1=O [Levetiracetam] | 0.08
C=CCN1C[C@H](C(=O)N(CCCN(C)C)C(=O)NCC)C[C@@H]2c3cccc4[nH]cc(c34)C[C@H]21 [Cabergoline] | -0.27
O=[N+]([O-])C(Br)(CO)CO [Bronopol] | 0.51
Cc1cc(C(C#N)c2ccc(Cl)cc2)c(Cl)cc1NC(=O)c1cc(I)cc(I)c1O (centres undefined) [Closantel] | 1.17
